Reference: PubChem BioAssay AID1159580 (chemical genetic matrix, 2015)
Values joined by “and” are separate entries in the source; they are usually repeats but may differ in a detail not shown here. Equal values may be shown once. The campaign covered roughly 5,500 compounds. About 2,000 (36%) were called active. Another 18% or so got no clear call; they are omitted. Rule as the data show it: active = normalized growth mostly below about 0.91 (no sharp cut-off); inconclusive = no clear call, values can overlap the other calls; inactive = mostly above about 0.92. The list shows a part of the results.

Experiment: chemical genetic growth profiling, strain panel (AID 1159580);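 also: tested at 20 µM; growth read once vehicle control cultures reached saturation at 30 °C; 1 = growth at the plate median or of vehicle wells; lower values mean less growth of the strain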
Details: S. cerevisiae deletion strains, growth OD

Measured: normalized growth

C[n+]1c2cc(N)ccc2cc2ccc(N)cc21
0.724 (active) and 0.882 (inactive): locus YHR030C, strain SLT2, stronger effect = lower value
active: locus YAL013W, strain DEP1, stronger effect = lower value 0.748 | locus YAL021C, strain ccr4, stronger effect = lower value 0.335 | locus YAL026C, strain drs2, stronger effect = lower value 0.586 | locus YAL030W, strain snc1, stronger effect = lower value 0.505 | locus YBL061C, strain skt5, stronger effect = lower value 0.616 | locus YBR009C, strain hhf1, stronger effect = lower value 0.356 | locus YBR023C, strain chs3, stronger effect = lower value 0.666 | locus YBR229C, strain ROT2, stronger effect = lower value 0.888 | locus YBR231C, strain swc5, stronger effect = lower value 0.359 | locus YBR279W, strain paf1, stronger effect = lower value 0.701 | locus YCL011C, strain gbp2, stronger effect = lower value 0.438 | locus YCL016C, strain dcc1, stronger effect = lower value 0.331 | locus YCL029C, strain bik1, stronger effect = lower value 0.67 | locus YCL069W, strain vba3, stronger effect = lower value 0.588 | locus YCR088W, strain abp1, stronger effect = lower value 0.55 | locus YDL005C, strain med2, stronger effect = lower value 0.572 | locus YDL035C, strain GPR1, stronger effect = lower value 0.72 | locus YDL040C, strain nat1, stronger effect = lower value 0.718 | locus YDL074C, strain BRE1, stronger effect = lower value 0.575 | locus YDL101C, strain DUN1, stronger effect = lower value 0.761 | locus YDL134C, strain PPH21, stronger effect = lower value 0.726 | locus YDL192W, strain arf1, stronger effect = lower value 0.844 | locus YDR001C, strain nth1, stronger effect = lower value 0.74 | locus YDR069C, strain doa4, stronger effect = lower value 0.591 | locus YDR101C, strain arx1, stronger effect = lower value 0.81 | locus YDR137W, strain rgp1, stronger effect = lower value 0.616 | locus YDR150W, strain NUM1, stronger effect = lower value 0.831 | locus YDR159W, strain sac3, stronger effect = lower value 0.77 | locus YDR162C, strain NBP2, stronger effect = lower value 0.723 | locus YDR195W, strain ref2 1.22 [resistant] | locus YDR297W, strain sur2, stronger effect = lower value 0.652 | locus YDR318W, strain mcm21, stronger effect = lower value 0.834 | locus YDR334W, strain swr1, stronger effect = lower value 0.412 | locus YDR335W, strain msn5, stronger effect = lower value 0.499 | locus YDR388W, stronger effect = lower value 0.722 | locus YDR392W, strain spt3, stronger effect = lower value 0.352 | locus YDR502C, strain sam2, stronger effect = lower value 0.793 | locus YEL003W, strain gim4, stronger effect = lower value 0.491 | locus YEL037C, strain rad23, stronger effect = lower value 0.437 | locus YEL061C, strain CIN8 (second series), stronger effect = lower value 0.652 | locus YEL061C, strain CIN8, stronger effect = lower value 0.851 | locus YER015W, strain faa2, stronger effect = lower value 0.498 | locus YER016W, strain bim1, stronger effect = lower value 0.479 | locus YER111C, strain swi4, stronger effect = lower value 0.633 | locus YER155C, strain BEM2 (second series), stronger effect = lower value 0.272 | locus YER167W, strain BCK2, stronger effect = lower value 0.754 | locus YFR010W, strain ubp6, stronger effect = lower value 0.536 | locus YGL086W, strain mad1, stronger effect = lower value 0.778 | locus YGL173C, strain kem1, stronger effect = lower value 0.481 | locus YGL227W, strain vid30, stronger effect = lower value 0.671 | locus YGL240W, strain doc1, stronger effect = lower value 0.63 | locus YGL248W, strain PDE1, stronger effect = lower value 0.758 | locus YGL253W, strain hxk2, stronger effect = lower value 0.425 | locus YGR078C, strain PAC10, stronger effect = lower value 0.722 | locus YGR135W, strain pre9, stronger effect = lower value 0.777 | locus YGR229C, strain SMI1, stronger effect = lower value 0.704 | locus YGR252W, strain gcn5, stronger effect = lower value 0.531 | locus YHR013C, strain ard1, stronger effect = lower value 0.397 | locus YHR027C, strain rpn1, stronger effect = lower value 0.546 | locus YHR079C, strain IRE1 (second series), stronger effect = lower value 0.779 | locus YHR079C, strain IRE1, stronger effect = lower value 0.841 | locus YHR129C, strain ARP1, stronger effect = lower value 0.897 | locus YHR142W, strain chs7, stronger effect = lower value 0.44 | locus YHR200W, strain rpn10, stronger effect = lower value 0.682 | locus YIL066C, strain RNR3, stronger effect = lower value 0.792 | locus YIL073C, strain SPO22, stronger effect = lower value 0.534 | locus YIR030C, strain dcg1, stronger effect = lower value 0.859 | locus YJL092W, strain hpr5, stronger effect = lower value 0.253 | locus YJL095W, strain BCK1 (second series), stronger effect = lower value 0.487 | locus YJL095W, strain BCK1, stronger effect = lower value 0.486 and 0.879 | locus YJL115W, strain asf1, stronger effect = lower value 0.369 | locus YJL129C, strain trk1, stronger effect = lower value 0.773 | locus YJL134W, strain LCB3, stronger effect = lower value 0.912 | locus YJL154C, strain vps35, stronger effect = lower value 0.808 | locus YJL164C, strain tpk1, stronger effect = lower value 0.417 | locus YJL166W, strain qcr8, stronger effect = lower value 0.392 | locus YJL168C, strain set2, stronger effect = lower value 0.91 | locus YJL187C, strain SWE1 (second series), stronger effect = lower value 0.708 | locus YJR043C, strain POL32, stronger effect = lower value 0.703 | locus YJR075W, strain HOC1, stronger effect = lower value 0.566
inactive: locus YBR021W, strain FUR4, stronger effect = lower value 1.11 | locus YBR171W, strain sec66, stronger effect = lower value 0.934 | locus YDL185W, strain tfp1, stronger effect = lower value 0.938 | locus YER110C, stronger effect = lower value 0.961 | locus YER155C, strain BEM2, stronger effect = lower value 0.935 | locus YGL078C, strain dbp3, stronger effect = lower value 0.937 | locus YGL167C, strain pmr1, stronger effect = lower value 0.938 | locus YHR094C, strain hxt1, stronger effect = lower value 0.939 | locus YIL125W, strain kgd1, stronger effect = lower value 0.945 | locus YJR066W, strain TOR1, stronger effect = lower value 0.849
